High-throughput results from PubChem.
A selection: hits, their analogues and other compounds. The true share with any hit is near 12%.
G9a block: blocks human histone lysine methyltransferase G9a | Q96KQ7 | G9a H3K9 monomethylation, AlphaScreen, 2 h | Potency, µM (titrated, usually from 102 µM), hits mostly inhibitors | actives 8.8% (n = 350,000) | AID 504332; further: nearly all actives have a fitted effect of over 75% in size
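Methyltransferase reactions run at room temperature for 2 h (20 nM enzyme, 500 nM biotin-H3K9 peptide, 20 uM SAM) after a 15 min compound preincubation; product detected by AlphaScreen beads and anti-H3K9me1 antibody.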
Sfp inh: blocks B. subtilis Sfp PPTase activity. Q9F4F7. Biochemical Sfp PPTase activity, qHTS. Potency, µM, hits mostly inhibitors. actives 3.5% (n = 310,000);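 further: the enzyme is Sfp with the accession as filed and its product quenches rhodamine fluorescence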
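Fluorescence-quenching assay with 15 nM Sfp, 5 uM rhodamine-CoA and 12.5 uM BHQ-2-labelled ybbR peptide in pH 7.6 Hepes/MgCl2 buffer. Enzyme was pre-incubated with compound for 15 min at room temperature. Rate was taken from the 30-min fluorescence change (525/598 nm).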
BAZ2B inh: BAZ2B (human) inhibition. Q9UIF8. AlphaScreen BAZ2B-H3K14Ac peptide displacement. Potency, µM (series often up to 114 µM), actives largely listed as inhibitors. actives 4.4% (n = 360,000); further: nearly all actives have a fitted effect of over 60% in size
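AlphaScreen displacement: compounds (up to 110uM) incubated 30 min at room temperature with a preformed 50 nM BAZ2B/50 nM biotinylated H3K14Ac peptide complex in PBS pH 7.4 with Tween-20. Donor and acceptor beads at 10 ug/mL final added, 20 min light-protected before reading.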
JMJD2A Tudor: inhibitors of human JMJD2A Tudor domain; O75164; AlphaScreen JMJD2A-Tudor / H3K4me3 peptide binding; Potency, µM (series often up to 114 µM), usual class: inhibitors; actives 4.4% (n = 390,000); further: nearly all actives have a fitted effect of over 50% in size
HP1b binding inh: HP1-beta chromodomain-methylated histone interaction inhibition; AID 540317; Potency, µM (highest dose often 114 µM), hits mostly inhibitors; AlphaScreen HP1-beta / biotin-H3K9me3 peptide binding; actives 0.56% (n = 390,000); further: nearly all actives have a fitted effect of over 70% in size
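Compound inhibition of the preformed complex between 50 nM HP1-beta and 50 nM biotinylated H3K9me3 peptide was read by AlphaScreen. Buffer was PBS pH 7.4 with 0.01% Tween-20. Incubations ran 30 min at room temperature, with 10 ug/mL donor/acceptor beads.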
A number is an active result; 0 = inactive; ? = inconclusive; - = no result given; [ ] = remark or other dose. The call rests on the fitted dose curve; in most records, active means well fitted curve in the direction sought with a large enough effect; inconclusive means small, poorly fitted or top-dose-only effect, or another doubt; inactive means no such curve, though single readings can be large; an effect the other way counts as inactive or inconclusive.

SMILES	G9a block	Sfp inh	BAZ2B inh	JMJD2A Tudor	HP1b binding inh
CCOc1ccc(NC(=O)Cc2c(C(=O)O)n(C)c3ccccc23)cc1	0	0	0	0	0
CCCCCn1c(SCCc2ccccc2)nc2c1c(=O)[nH]c(=O)n2C	0	0	0	0	0
Cc1cc(C)n2c(SCc3ccc(Cl)cc3Cl)nnc2n1	?	0	0	0	0
CC(C)C[C@@H](CNCC(=O)[C@H](C)NC(=O)c1[nH]cnc1C(=O)N[C@@H](C)CN)NC(=O)c1nc[nH]c1C(=O)N[C@@H](CC(=O)O)C(=O)O	-	-	-	79µM	?
O=C(NCC1CCCO1)c1ccc(-c2cccc(C(F)(F)F)c2)o1 (stereo not drawn)	0	0	0	0	0
COc1ccccc1N1CCN(C(=O)c2cc(C(=O)N3CCN(c4ccccc4OC)CC3)cc([N+](=O)[O-])c2)CC1	-	0	?	0	0
Cc1ccc2c(CSc3nnc(C4CC4)n3N)cc(=O)oc2c1	50µM	0	0	0	0
CCn1cc(CN2CCc3c([nH]c4ccccc34)C2c2cccc(OC)c2)c(C)n1 (stereo not drawn)	-	0	79µM	?	0
Cc1ccc(OCC(=O)Nc2ccc3nc(SCC(=O)N4CCCC4)sc3c2)cc1	0	-	?	0	0
Cc1ccc(O)c(C2=NNC(c3ccc(Cl)cc3)C2)c1 (stereo not drawn)	-	0	?	0	0
O=C(Cc1ccc(F)cc1)NCc1ccc2c(c1)CCN2C(=O)c1ccc(F)cc1	0	-	0	0	0
COc1ccc(Cl)cc1C(=O)N1CCN(Cc2ccc3c(c2)OCO3)CC1	-	0	0[0.457 µM]	0	0
Cc1ccc(S(=O)(=O)N2CCOCC2)cc1NC(=O)CNC(C)c1ccccc1 (stereo not drawn)	-	-	-	1.3µM	?
N#C/C(=C\c1ccccc1Cl)C(=O)Nc1ccccn1	0	0	0	0	0
CN(C)CCCN(C(=O)COc1ccccc1)c1nc2c(F)cccc2s1	0	0	0	0[11.4 µM]	0
COc1cccc2sc(N(CCCN(C)C)C(=O)COc3ccc(Cl)cc3)nc12	79.4µM	0	-	0	0
COc1cc(/C=C(\C#N)C(N)=O)cc(CSc2nc3ccccc3s2)c1O	5µM	0	-	-	-
Cc1ccc2nc(/C(C#N)=C/c3ccc(-c4cccc([N+](=O)[O-])c4)o3)[nH]c2c1	7.9µM	0	?	?	0
CCOC(=O)C1CCN(Cc2ccccn2)CC1	1.8µM	?	50µM	-	-
CN(C)C1NC(=O)c2cc(-c3ccccc3)sc2N1 (stereo not drawn)	?	0	50µM	?	0
Oc1ccc(C2=NNC(=NCc3ccc4c(c3)OCO4)SC2)c(O)c1	?	0	?	0	0
N=c1sccn1CC(=O)N1N=C(c2ccc(Cl)cc2)CC1c1ccco1 (stereo not drawn)	0	0	79µM	0	0
O=C(NNC(=O)c1cccc(Br)c1)C(=O)N1CCCCC1	0	0	0	0	0
C/C(N)=C(/C#N)C(=O)CSc1nc2cc(Cl)ccc2s1	14µM	0	0	0	0
COC(=O)CC1COc2ccccc2N1S(=O)(=O)c1ccc(Br)cc1 (stereo not drawn)	0	0	0	0	0
SMILES	G9a block	Sfp inh	BAZ2B inh	JMJD2A Tudor	HP1b binding inh
CCOc1nc(SC(C(C)=O)C(=O)Nc2ccccc2)nc(N(C)C)n1 (stereo not drawn)	12.6µM	0	0	79.4µM	0
Cc1cccc(N2C(=O)CC(N3CCN(c4ccc(Cl)cc4)CC3)C2=O)c1 (stereo not drawn)	0	0	0	0	0
CCc1cc[n+](/C(C(=S)Nc2cccc(C)c2)=C(/[O-])c2ccc(C)c([N+](=O)[O-])c2)cc1	39.8µM	0	?	0	?
Cc1cc(-c2ccc(C)c(S(=O)(=O)N(C)c3ccc(C)c(C)c3)c2)on1	0	-	0	0	0
CC1(C)Cc2nc3sc(C(=O)O)c(N)c3cc2CS1	50µM	0	-	-	-
OCC[C@@H]1C[C@H](O)[C@@H](O)[C@@]2(CCc3ccccc3CO2)O1	45µM	0	0	0	0
CCC(C(=O)NCc1ccccc1OC)n1nc(C)n2c(cc3sccc32)c1=O (stereo not drawn)	0	-	0	0	0
COc1ccc(N=Nc2nc3ccc(Br)cc3n2C)cc1	6.31µM	0	63.1µM	?	?
Cc1nn(C)c(C)c1S(=O)(=O)N(CC(=O)Nc1ccc(F)cc1F)c1ccc(C(C)C)cc1	0	-	0	0	0
COc1ccccc1NS(=O)(=O)c1cc([N+](=O)[O-])ccc1N/N=C/c1c(C)[nH]c2ccccc12	0[12.7 µM]	0	?	0	0
O=C1CC(Sc2cccs2)C(=O)N1c1ccccc1 (stereo not drawn)	-	0	0	0	0
C=CCn1c(SCc2nc3sc(C(=O)O)c(C)c3c(=O)[nH]2)nnc1-c1ccc(C(C)(C)C)cc1	14.1µM	28.2µM	50.1µM	28.2µM	0
COc1ccc(NC2CCCN(C(=O)c3cccc(N(C)C)c3)C2)cc1 (stereo not drawn)	0[12.7 µM]	0	?	0	0
CCc1ccc(N2CC(C(=O)N/N=C/c3cc([N+](=O)[O-])ccc3O)CC2=O)cc1 (stereo not drawn)	0	0	50.1µM	39.8µM	0
CCOC(=O)c1sc2cccc(F)c2c1S(=O)(=O)N1CCN(c2cccc(Cl)c2)CC1	8.9µM	-	?	0	0
Cc1csc2nc(COC(=O)c3ccc(Cl)c([N+](=O)[O-])c3)cc(=O)n12	0	-	0	28.2µM	0
Oc1ccc(C[C@H]2CNC(=S)N2CC2CCCN2C[C@H](Cc2ccccc2)N2C[C@H](Cc3ccc(O)cc3)N(CCc3ccccc3)C2=S)cc1 (stereo partly drawn)	-	-	-	0	0
CCc1ccc(NS(=O)(=O)c2[nH]ncc2C(=O)OC)cc1	2.5µM	-	?	56µM	0
COc1ccc(-c2csc(NC3=NCCCCC3)n2)cc1	0	0	0	0	0
CCOC(=O)c1[nH]c2ccc(OC)cc2c1NC(=O)c1nonc1C	0	0	0	0	0
COc1cc(C(=O)Nc2nnc(SC)s2)c([N+](=O)[O-])cc1OC	31.6µM	0	0	0	0
N#Cc1ccccc1OCCCN1CCC(Cc2ccccc2)CC1	32µM	0	?	4.5µM	?
C[C@H](CO)N1C[C@H](C)[C@@H](CN(C)S(=O)(=O)c2cccs2)Oc2ccc(NS(=O)(=O)c3ccccc3)cc2CC1=O	-	-	-	0	0
CCN(CC)S(=O)(=O)c1ccc2oc(SCC(=O)NC3CC3)nc2c1	13µM	40µM	?	0	0
Cc1cc(C)c(C(=O)Cn2nc(C)c([N+](=O)[O-])c2C)cc1C	0	0	0	0	0
SMILES	G9a block	Sfp inh	BAZ2B inh	JMJD2A Tudor	HP1b binding inh
CCOC(=O)[C@H]1[C@H]2COc3ccc(C)cc3[C@@H]2N2C(=O)c3cc(Br)ccc3NC(=O)[C@@]12C	-	-	-	0	0
Oc1ccc(/C=N/n2c(COc3ccccc3)n[nH]c2=S)c(O)c1	1.8µM	56µM	0	0	0
CC(C)=CC(=O)N1CCCC(N2CCN(c3ccc(F)cc3)CC2)C1 (stereo not drawn)	-	0	0	0	0
COCc1cc(C2C(C(=O)c3ccco3)=C(O)C(=O)N2CCOCCO)ccc1O (stereo not drawn)	?	0	?	50.1µM	0
O=S(=O)(c1ccccc1)c1nc(-c2ccco2)oc1N1CCCCCC1	?	63µM	40µM	0[11.4 µM]	8.9µM
CCCOc1ccccc1/C=C1\SC(N)=NC1=O	0	0	0	0	0
